About 22,000 (7.3%) of roughly 300,000 compounds were called active. Inconclusive results (about 2%) are left out. No stated cut-off is given here; in the data, active means activity score below about -60%; inconclusive means mostly about -28% to -61%; inactive means positive scores. Many of the other results were omitted from the sample, so actives are more common in it than they were.

A short description of this assay: Activators working through SNCA 5'UTR binding (MLPCN) (AID 1814). Particulars: alpha-synuclein 5'UTR reporter, activators screen; stronger effect = lower value; tested at 7.5 µM.
As for `OC(COc1ccc2ccccc2c1)CN1CCOCC1` (configuration not stated), the activity score is -72.5% (active).

As for `CCC(C)Cn1c(O)cc2nn(-c3nc4ccccc4s3)c(=O)c-2c1C` (configuration not stated), the activity score was 97.8% (inactive).

Turning to `OC(c1nnc(-c2ccccc2)o1)c1cccs1` (configuration not stated), the activity score was -90.8% (active).

`O=C(Nc1cc(C(F)(F)F)ccc1Cl)c1cc2nc3c(c(C(F)(F)F)n2n1)CCCC3`: the activity score is -243% (active).

`COc1ccc2[nH]cc(CCN3C(=O)c4ccc(C(=O)O)cc4C3=O)c2c1`: the activity score is -169% (active).

In the case of `CC1CN/C(=C\C(=O)c2ccc(Br)cc2)C(=O)N1` (configuration not stated), the activity score was 62% (inactive).

In the case of `Brc1ccc2nc(N3CCCC3)sc2c1`, the activity score is -105% (active).

Take `COC(=O)c1ccc(Nc2ncnc3sccc23)cc1`: the activity score was -125% (active).

For the compound `COc1ccc(N2CCN(C(=O)c3cccs3)CC2)cc1`, the activity score was -69.4% (active).

As to `O=C(/C=C/c1ccc(Cl)cc1Cl)NCc1ccco1`, the activity score was -119% (active).

With `O=C(Nc1cccc(Cl)c1)OCc1ccccn1`, the activity score is -131% (active).

Consider `CC(=O)NCC(=O)N1CCC(n2nccc2NC(=O)CCCc2ccccc2)CC1`, for which the activity score is -67.3% (active).

`COc1ccc(OC)c(C2C3=C(N=c4s/c(=C\c5cccc(O)c5)c(=O)n42)c2ccccc2CC3)c1` (configuration not stated): the activity score is 58.4% (inactive).

On to `C/C(=N\NC(=O)OC(C)(C)C)c1ccc[nH]1`, for which the activity score was -122% (active).

`CN1CCN(C2Cc3ccc(Cl)cc3Sc3ccc(F)cc32)CC1` (configuration not stated): the activity score is 104% (inactive).

For `O=C1Oc2ccccc2C(=O)/C1=C/c1ccccc1O`, the activity score was -96.6% (active).

On to `Cc1nc2cc(NC(=O)NCc3ccccc3)ccc2o1`, for which the activity score was -102% (active).

As to `O=[N+]([O-])c1ccc2c(c1)Nc1nc3ccccc3nc1N2`, the activity score was -94.2% (active).

Consider `CC(C)(C)C(=O)CSc1nc2ccccc2o1`, for which the activity score is -109% (active).

In the case of `CNC(C)C#Cc1ccc2sc3cc(OC)c(OC)cc3c(=O)c2c1` (configuration not stated), the activity score is -277% (active).

As for `CCN(CC)c1ccc(/C=N/NC(=O)c2cnccn2)c(O)c1`, the activity score was 72.3% (inactive).

Turning to `CSC(=S)N/N=C/c1c[nH]c2ccccc12`, the activity score was -107% (active).

In the case of `CC(C)Sc1ncnc2c1cnn2-c1ccccc1`, the activity score is -82.1% (active).

As to `Cc1cccc(N=Nc2c(O)[nH]c3ccc(F)cc23)c1`, the activity score was -147% (active).

In the case of `Clc1ccc(Nc2nc(-c3cccs3)cs2)nc1`, the activity score is -244% (active).

As to `Cc1ccc(-c2csc(NC(=O)Cc3cccs3)n2)cc1C`, the activity score was -200% (active).

As to `COc1ccc(-n2ncc3c(N4CCc5ccccc54)ncnc32)cc1`, the activity score was -240% (active).

Take `CCOc1ccc(C(=O)Nc2cccc(SC)c2)cc1`: the activity score is -168% (active).

Take `COC(=O)c1sc(NC(=S)NC(=O)c2ccc(C)cc2)nc1C`: the activity score is -102% (active).

Take `CCOC(=O)c1cc2n(c1C)-c1ccccc1C2=O`: the activity score is -108% (active).

For `CNc1nc2c(C)cccn2c(=O)c1C=Nc1ccc(OC)cc1`, the activity score is -108% (active).

As to `COc1ccc(C(=O)NC2=NCCS2)c(OC)c1`, the activity score is -111% (active).

Take `Cc1ccc(-c2nc(C#N)c(NCCCn3ccnc3)o2)cc1`: the activity score is -87% (active).

As to `CCOC(=O)N1CCN(S(=O)(=O)c2ccc(C(=O)Nc3ccc(F)cc3F)cc2)CC1`, the activity score is 69.5% (inactive).

As for `CCN(CC)c1ccc(C(=O)OCC(=O)c2ccco2)cc1`, the activity score is -179% (active).

As for `Cc1nc2cc(NCc3cccs3)ccc2n1C`, the activity score is -107% (active).

Take `NC(=O)Cc1ccc2sc(-c3ccccc3)nc2c1`: the activity score was -98.2% (active).

For the compound `Cc1cccc(NC(=O)COc2ccccc2C)n1`, the activity score is -109% (active).

As for `COc1ccc(/C=N/Nc2ncnc3sc4c(c23)CCCC4)cc1O`, the activity score is -197% (active).

`COc1cccc(/C=N/Nc2ncc(C(F)(F)F)cc2Cl)c1O`: the activity score was 76.7% (inactive).

As for `Nc1c(C(=O)Nc2ccc3c(c2)OCCO3)nnn1Cc1ccccc1`, the activity score is -194% (active).

For the compound `COc1ccc(-c2nnc(SC(C)C#N)o2)cc1` (configuration not stated), the activity score was -98.3% (active).

`CN1c2ccc(C=O)c3c(C=O)ccc(c23)N(C)C1(C)C`: the activity score was 67% (inactive).

On to `Cc1nn(CCOc2ccccc2)c(=O)n1-c1ccccc1F`, for which the activity score was -99.2% (active).

In the case of `O=C(CSc1nnc2ccccn12)c1ccccc1`, the activity score was -81.7% (active).

Turning to `COc1ccc(/C=N/Nc2nc3ccccc3c(=O)[nH]2)cc1`, the activity score was -125% (active).

In the case of `Cc1c(C(N)=O)sc2ncn(CCOc3ccccc3)c(=O)c12`, the activity score is -66.2% (active).

Consider `O=C(CNC(=O)c1ccccc1F)c1ccc(Br)cc1`, for which the activity score was -97.5% (active).

With `Cc1ccc(NC(=O)Nc2ccccc2)c(Br)c1`, the activity score is -192% (active).

In the case of `O=C(CSc1cccc[n+]1[O-])c1ccc(-c2ccccc2)cc1`, the activity score was -146% (active).

Regarding `Oc1ccc(-c2cccc(-c3ccc(O)cc3)c2)cc1`, the activity score is -135% (active).

For the compound `CCc1ccc2nc3sc(C(=O)Nc4nnc(CC)s4)c(N)c3cc2c1`, the activity score was -71.1% (active).

For `CC1CCC(NC(=O)CNC(=O)c2ccc3ccccc3c2)CC1` (configuration not stated), the activity score was -74% (active).

With `COc1ccc(C(=O)CCc2ccccc2O)c(OC)c1`, the activity score was -128% (active).

On to `COc1ccc(C2CC(c3cccs3)=NN2c2ccccc2)cc1` (configuration not stated), for which the activity score was -69% (active).

Take `CCCC(=O)Nc1ccc2c(c1)nc1n2CCSC1`: the activity score is -94.7% (active).

With `CCCn1c(C)cc(/C=C(\C#N)C(=O)OCC(=O)Nc2cc(OC)c(OC)c(OC)c2)c1C`, the activity score is -103% (active).

In the case of `COC(=O)c1cn(CC(=O)NCc2cccs2)c2ccccc12`, the activity score is -111% (active).

Turning to `Cc1ccc(Cl)c(OCC(=O)N2CCc3ccccc3C2)c1`, the activity score was -117% (active).

As for `Cc1ccnc(NC(=O)c2ccc(Cl)c([N+](=O)[O-])c2)c1`, the activity score is -78.7% (active).

As to `Cc1nc(-c2ccccc2)sc1C(=O)/C=C/c1ccccc1`, the activity score is -83.8% (active).

Turning to `Cc1cccn2c(=O)c(C=O)c(Nc3ccc(S(N)(=O)=O)cc3)nc12`, the activity score is -500% (active).

(Values after PubChem BioAssay AID1814 (Broad Institute, 2009).)
